Test systems include SR leukemia; RPMI-8226 leukemia; OVCAR-5 ovarian; OVCAR-4 ovarian; SK-OV-3 ovarian; IGROV1 ovarian; OVCAR-3 ovarian; HS 578T breast; NCI/ADR-RES ovarian.
Holding throughout (experiment): NCI-60 one-dose screen, 48 h (100 = growth as untreated, 0 = no growth, -100 = all killed)
Common to all, as to settings: 10 µM

Each structure is given as a SMILES string. This is part of a sample that, as a whole, favours compounds with a hit. Of some 83,000 tested, about 20% had one in any assay.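 Values shown are percent growth following 48 h exposure of cells in 96-well plates to a single concentration of compound; below 10 was considered active.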 A number with no mark means an inactive call. The source made the active and inactive calls. Where a SMILES comes first, the peptide text is derived from it. Bridges are numbered along the chain shown (N, C = ends). [ ]: non-standard residue; d: D form. The star is where a group is joined. ξ: configuration not given here. ξNMePhe(4-NMe2) = CNC(Cc1ccc(N(C)C)cc1)C(=O)O; Picolinoyl(3-OH) = O=C(c1ncccc1O)*; ξPip(4-oxo) = O=C1CCNC(C(=O)O)C1; Phg = N[CH](C(=O)O)c1ccccc1; Abu = CC[CH](N)C(=O)O

Regarding `c1ccc(CN2COc3c(ccc4c3OCN(Cc3ccccc3)C4)C2)cc1`, the growth in the assay on SR leukemia was 5.08% (active); with RPMI-8226 leukemia, 21.9%; with OVCAR-5 ovarian, 41.8%; in the assay on OVCAR-4 ovarian, 26.3%; in the assay on SK-OV-3 ovarian, 10.1%; with IGROV1 ovarian, 32.1%. The growth in the assay on OVCAR-3 ovarian was 24.6%; in the assay on HS 578T breast, 53.6%; in the assay on NCI/ADR-RES ovarian, 16.6%.

As to `COc1cc2c3c(n(C)c(=O)c2cc1OC)-c1cc2c(cc1C3=O)OCO2`, the growth is 17.6% in the assay with SR leukemia; 48.2% in the assay on RPMI-8226 leukemia; 78.4% with OVCAR-5 ovarian; 55.8% in the assay on OVCAR-4 ovarian; 74.6% with SK-OV-3 ovarian; 11.3% in the assay with IGROV1 ovarian. For the same compound, the growth in the assay with OVCAR-3 ovarian is 104%; in the assay on HS 578T breast it was 102%; in the assay with NCI/ADR-RES ovarian, 77.5%.

In the case of `CCS(=O)(=O)c1cc(=O)[nH]c(=O)[nH]1`, the growth is 57.6% in the assay with SR leukemia; 124% in the assay with RPMI-8226 leukemia; 106% in the assay with OVCAR-5 ovarian; 102% with OVCAR-4 ovarian; 116% with SK-OV-3 ovarian; 136% with IGROV1 ovarian. In addition, the growth is 112% in the assay with OVCAR-3 ovarian and 103% in the assay with NCI/ADR-RES ovarian.

For the compound `COC(=O)c1cccnc1`, the growth was 104% in the assay with SR leukemia; 106% in the assay with RPMI-8226 leukemia; 90.3% with OVCAR-5 ovarian; 110% with OVCAR-4 ovarian; 101% with SK-OV-3 ovarian; 91.9% in the assay on IGROV1 ovarian. Also, the growth with OVCAR-3 ovarian was 106%; with HS 578T breast, 99.3%; with NCI/ADR-RES ovarian it was 95.9%.

As to `COc1cc2c(cc1O)CC[C@@H]1C2CC[C@@]2(C)C1CC[C@@H]2O` (stereo not given in full), the growth with SR leukemia is 15.1%; in the assay with RPMI-8226 leukemia it was 0% (active); with OVCAR-5 ovarian it was -41.5% (active); in the assay with OVCAR-4 ovarian, 65.2%; in the assay on SK-OV-3 ovarian, 24.1%; in the assay on IGROV1 ovarian, 25.3%. Moreover, the growth is 4.72% (active) with OVCAR-3 ovarian and -70.7% (active) in the assay on NCI/ADR-RES ovarian.

On to `CC(=O)OCC1=CC2OC(=O)C3=COC(OC4OC(CO)C(O)C(O)C4O)C1C32` (stereo not given), for which the growth in the assay on SR leukemia was 120%; in the assay with RPMI-8226 leukemia, 114%; in the assay with OVCAR-5 ovarian, 111%; in the assay on OVCAR-4 ovarian, 129%; in the assay with SK-OV-3 ovarian it was 108%; in the assay on IGROV1 ovarian it was 71.3%. Also, the growth was 112% in the assay on OVCAR-3 ovarian and 32.9% in the assay on NCI/ADR-RES ovarian.

Turning to `CCNc1nc2c(cnn2C)c(=O)[nH]1`, the growth in the assay with SR leukemia was 92.3%; with RPMI-8226 leukemia, 99.8%; in the assay on OVCAR-5 ovarian, 103%; in the assay on OVCAR-4 ovarian, 109%; in the assay on SK-OV-3 ovarian, 96.2%; with IGROV1 ovarian, 84.5%. Besides, the growth in the assay with OVCAR-3 ovarian was 109%; in the assay on HS 578T breast, 92.5%; with NCI/ADR-RES ovarian, 108%.

With `CNC(=O)c1ccccc1CC1(O)c2ccccc2Oc2ccccc21`, the growth in the assay with SR leukemia is 8.48% (active); in the assay with RPMI-8226 leukemia, 70.5%; with OVCAR-5 ovarian, 80.4%; in the assay on OVCAR-4 ovarian it was 83.6%; in the assay with SK-OV-3 ovarian, 73.7%; in the assay with IGROV1 ovarian, 43%. The growth is 24.7% with OVCAR-3 ovarian, 63.5% in the assay with HS 578T breast and 29% with NCI/ADR-RES ovarian.

`C#CC(C(C)C)N(CCO)CCCC` (stereo not given): the growth in the assay on SR leukemia was 101%; with RPMI-8226 leukemia, 101%; in the assay with OVCAR-5 ovarian it was 92.4%; with OVCAR-4 ovarian, 101%; in the assay with SK-OV-3 ovarian, 106%; with IGROV1 ovarian it was 115%. Further, the values for the growth in the assay with OVCAR-3 ovarian, in the assay with HS 578T breast and in the assay on NCI/ADR-RES ovarian were 111%, 102% and 110%, respectively.

Turning to `c1ncc2[nH]cnc2n1`, the growth in the assay with SR leukemia is 100%; in the assay with RPMI-8226 leukemia it was 91.9%; in the assay with OVCAR-5 ovarian, 96.7%; with OVCAR-4 ovarian it was 110%; in the assay with SK-OV-3 ovarian, 90.8%; with IGROV1 ovarian it was 92%. In addition, the growth was 110% in the assay on OVCAR-3 ovarian, 114% in the assay on HS 578T breast and 104% with NCI/ADR-RES ovarian.

For the compound `CCCC1(c2ccccc2)NC(=O)NC1=O` (stereo not given), the growth is 126% in the assay on SR leukemia; 101% with RPMI-8226 leukemia; 103% with OVCAR-5 ovarian; 104% with OVCAR-4 ovarian; 99.7% with SK-OV-3 ovarian; 128% in the assay on IGROV1 ovarian. The growth was 108% in the assay with OVCAR-3 ovarian, 113% in the assay on HS 578T breast and 109% in the assay with NCI/ADR-RES ovarian.

Turning to `CCC1NC(=O)C(NC(=O)c2ncccc2O)C(C)OC(=O)C(c2ccccc2)NC(=O)C2CC(=O)CCN2C(=O)C(Cc2ccc(N(C)C)cc2)N(C)C(=O)C2CCCN2C1=O` (stereo not given) (tested in a mixture with another compound) ({Picolinoyl(3-OH)}-T[Abu]P[ξNMePhe(4-NMe2)][ξPip(4-oxo)][Phg]; ester 1-C; configuration not given here), the growth is 52.1% in the assay on SR leukemia; 34.1% with RPMI-8226 leukemia; -21.3% (active) with OVCAR-5 ovarian; 48.1% in the assay with OVCAR-4 ovarian; 95.5% with SK-OV-3 ovarian; 64% in the assay with IGROV1 ovarian. The growth in the assay with OVCAR-3 ovarian is 63.1%; in the assay on NCI/ADR-RES ovarian, 179%.

For `O=c1cc(-c2ccccc2)oc2c1ccc1ccccc12`, the growth with SR leukemia was 67.3%; in the assay with RPMI-8226 leukemia it was 77.8%; with OVCAR-5 ovarian it was 96%; with OVCAR-4 ovarian, 93.6%; in the assay with SK-OV-3 ovarian, 88.2%; with IGROV1 ovarian it was 94.1%. Also, the growth with OVCAR-3 ovarian was 107%; with HS 578T breast, 97.8%; in the assay with NCI/ADR-RES ovarian, 82.6%.

Regarding `C#CCSc1nnnn1-c1ccc(Br)c(C)c1`, the growth was 74.4% in the assay with SR leukemia; 62.1% in the assay with RPMI-8226 leukemia; 90% in the assay on OVCAR-5 ovarian; 80.8% in the assay with OVCAR-4 ovarian; 105% in the assay on SK-OV-3 ovarian; -28.7% (active) with IGROV1 ovarian. Also, the figures for the growth in the assay on OVCAR-3 ovarian, in the assay with HS 578T breast and in the assay on NCI/ADR-RES ovarian were 106%, 78.2% and 84.6%, respectively.

As for `COC(=O)/C=C/C(=O)NC(N)=O`, the growth with SR leukemia is 95.9%; with RPMI-8226 leukemia it was 103%; with OVCAR-5 ovarian, 98.3%; in the assay on OVCAR-4 ovarian, 98.5%; in the assay with SK-OV-3 ovarian, 96.2%; in the assay on IGROV1 ovarian, 116%. The growth with OVCAR-3 ovarian was 107%; in the assay on HS 578T breast, 107%; in the assay on NCI/ADR-RES ovarian, 109%.

For the compound `O=c1[nH][nH]c(=O)c2cc([N+](=O)[O-])ccc12`, the growth with SR leukemia was 94.9%; in the assay with RPMI-8226 leukemia it was 106%; in the assay with OVCAR-5 ovarian it was 110%; in the assay with OVCAR-4 ovarian, 99.2%; in the assay on SK-OV-3 ovarian, 101%; in the assay on IGROV1 ovarian it was 103%. The results for the growth in the assay on OVCAR-3 ovarian, in the assay with HS 578T breast and with NCI/ADR-RES ovarian were 127%, 100% and 105%, respectively.

The record behind these values is PubChem BioAssay (NCI).
